Assay outcomes: PubChem, Sanford-Burnham Center for Chemical Genomics
Rows were chosen to be rich in hits. Some 28% of all compounds tested hit in one or more screens of this group.
CYP2C9 act: activators of human CYP2C9. AID 1024. hit rate 1.4% among 96,000. activation factor at 5 µM. recombinant CYP2C9, luciferin-H conversion, luminescence; hits give high values; factor 1 = untreated enzyme, 0 = blocked. P11712;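 active means activation factor of 2 or more for CYP2C9 at a 5 µM dose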;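 further: 0 = sulfaphenazole-blocked wells and 1 = vehicle-only wells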
CYP2C9 inhib: inhibitors of human CYP2C9; P11712; CYP2C9 Supersomes, luciferin-H conversion, luminescence; inhibition, % at 5 µM; hit rate 20% among 96,000; AID 777;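 active means blocking of liver enzyme CYP2C9 beyond about 50% at 5 µM, limit read from the data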
CYP2C19 activ: cytochrome P450 2C19 (human) activation | P33261 | recombinant CYP2C19, luciferin-H EGE luminescence; hits give high values; 0 = fully inhibited enzyme, 1 = untreated enzyme | activation factor at 5 µM | 96,000 tested, under 10 active;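 active means activation factor of at least 2 at 5 µM in the primary screen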;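 further: 0 = wells with 2.5 mM tranylcypromine and 1 = vehicle-only wells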
Target sequence (P33261 whole entry, looked up): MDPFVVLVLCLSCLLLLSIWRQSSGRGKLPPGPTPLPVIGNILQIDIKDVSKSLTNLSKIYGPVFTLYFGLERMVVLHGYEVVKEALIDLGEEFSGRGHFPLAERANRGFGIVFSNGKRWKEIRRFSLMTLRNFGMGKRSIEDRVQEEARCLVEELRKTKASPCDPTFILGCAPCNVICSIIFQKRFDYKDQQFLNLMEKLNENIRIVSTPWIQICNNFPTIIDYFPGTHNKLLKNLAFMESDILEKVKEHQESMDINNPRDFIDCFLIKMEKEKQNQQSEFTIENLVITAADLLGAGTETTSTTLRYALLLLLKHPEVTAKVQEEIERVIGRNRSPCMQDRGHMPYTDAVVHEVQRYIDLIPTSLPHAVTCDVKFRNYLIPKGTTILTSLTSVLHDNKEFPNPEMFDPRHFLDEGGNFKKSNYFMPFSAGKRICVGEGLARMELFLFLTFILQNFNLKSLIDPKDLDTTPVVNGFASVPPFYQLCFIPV
CYP2C19 inhib: inhibitors of human CYP2C19; P33261; hit rate 21% among 96,000; CYP2C19 Supersomes, luciferin-H EGE luminescence, 30 min; inhibition, % at 5 µM;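 active means CYP2C19 inhibition above a set limit at 5 µM in the primary screen, cut at about 50% in these data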;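 further: plate controls were negative control wells for no effect and 2.5 mM tranylcypromine positive control for full effect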
CD11b adhes enh: CD11b/CD18-fibrinogen binding enhancement; activation, % at 10 µM; P05107+P11215; hit rate 0.07% among 93,000; K562 CD11b/CD18 adhesion to fibrinogen, ATPlite luminescence;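 active means 10 µM primary screen giving 50% or more activity, confirmed by 40% or more on retest at that dose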
Mac1 fbg inh: blocks human CD11b/CD18 adhesion to fibrinogen. P05107+P11215. K562 CD11b/CD18 adhesion to fibrinogen, ATPlite luminescence; Mn2+ added to activate the integrin. inhibition, % at 10 µM. hit rate 0.54% among 93,000;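 active means primary inhibition of 50% or more at 10 µM, then 40% or more on retest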
The depositor's hits bear a star.

What do the screens show for `CC(=O)N(Cc1ccc(F)cc1)C1=C(NCc2ccccc2)C(=O)c2ccccc2C1=O`?
CYP2C9 act: 0.2; CYP2C9 inhib: 76.4*; CYP2C19 activ: 0.3; CYP2C19 inhib: 72.9*; CD11b adhes enh: -1.2; Mac1 fbg inh: 16.1

How did O=c1oc2ccccc2cc1-c1csc(NN=C2CCCCC2)n1 do in these assays?
CYP2C9 act: 0.2; CYP2C9 inhib: 77.6*; CYP2C19 activ: 0.1; CYP2C19 inhib: 86.2*

How did Cc1ccc(C(=O)CN(C(=O)c2ccc(Cl)c(Cl)c2)N2C(=O)C3C4C=CC(C4)C3C2=O)cc1 (centres undefined) do in these assays?
CYP2C9 act: 0.1; CYP2C9 inhib: 92.9*; CYP2C19 activ: 0.2; CYP2C19 inhib: 78.7*; CD11b adhes enh: 6.2; Mac1 fbg inh: -38.0

How did CC1(C)CC(=O)c2c(nc(SCC(=O)Nc3nsc(-c4ccccc4)n3)c(C#N)c2-c2ccccc2)C1 do in these assays?
CYP2C9 act: 0.2; CYP2C9 inhib: 84.9*; CYP2C19 activ: 0.5; CYP2C19 inhib: 54.4*; CD11b adhes enh: 2.6; Mac1 fbg inh: 16.7

How did CCN(Cc1cc2cc(OC)ccc2[nH]c1=O)C(=O)c1ccncc1 do in these assays?
CYP2C9 act: 0.3; CYP2C9 inhib: 68.5*; CYP2C19 activ: 0.3; CYP2C19 inhib: 73.6*

Results for CCCCC(=O)Nc1cccc(NC(=S)NC(C)=O)c1 ?
CD11b adhes enh: 0.3; Mac1 fbg inh: -1.9

How did CCC(=O)NC(NC(=S)Nc1c(C)n(C)n(-c2ccccc2)c1=O)C(Cl)(Cl)Cl (centres undefined) do in these assays?
CD11b adhes enh: -0.9; Mac1 fbg inh: 18.1

What do the screens show for `COc1cc2c(cc1NC(=O)c1cncc(Br)c1)oc1ccccc12`?
CYP2C9 act: 1.1; CYP2C9 inhib: -14.6; CYP2C19 activ: 1.2; CYP2C19 inhib: -20.0; CD11b adhes enh: 14.8; Mac1 fbg inh: -22.6

What do the screens show for `Cc1cc(SCC(=O)N2CCCC2)nc2ccccc12`?
CYP2C9 act: 1.7; CYP2C9 inhib: -66.4; CYP2C19 activ: 0.6; CYP2C19 inhib: 41.2; CD11b adhes enh: 2.7; Mac1 fbg inh: 0.9

Results for O=C(CSc1nnnn1-c1cccc(Cl)c1)Nc1ccc2c(c1)CCC2 ?
CD11b adhes enh: -0.8; Mac1 fbg inh: 2.1

How did Cc1ccc(NC(=O)c2csc(-c3ccccc3)c2C)cc1 do in these assays?
CYP2C9 act: 0.9; CYP2C9 inhib: 6.5; CYP2C19 activ: 0.8; CYP2C19 inhib: 17.2; CD11b adhes enh: -3.5; Mac1 fbg inh: 66.5

How did CN(Cc1ccccc1)C(=O)[C@H]1CCC(=O)N1Cc1ccco1 do in these assays?
CYP2C9 act: 0.8; CYP2C9 inhib: 24.7; CYP2C19 activ: 0.7; CYP2C19 inhib: 27.6; CD11b adhes enh: 1.8; Mac1 fbg inh: -5.9

What do the screens show for `CC(=O)Nc1ccc(-c2nn[nH]n2)cc1Cl`?
CYP2C9 act: 0.9; CYP2C9 inhib: 12.9; CYP2C19 activ: 1; CYP2C19 inhib: 4.3; CD11b adhes enh: 3.0; Mac1 fbg inh: -29.7

How did CCOC(=O)Cn1nc(-c2ccc(C)cc2)ccc1=O do in these assays?
CYP2C9 act: 0.5; CYP2C9 inhib: 51.6*; CYP2C19 activ: 0.5; CYP2C19 inhib: 49.0; CD11b adhes enh: 5.4; Mac1 fbg inh: 4.6

Results for Cc1cc2nc(C)c(Cc3ccccc3)c(=O)n2[nH]1 ?
CYP2C9 act: 2.3*; CYP2C9 inhib: -125.4; CYP2C19 activ: 0.9; CYP2C19 inhib: 5.8; CD11b adhes enh: -6.6; Mac1 fbg inh: -11.6

What do the screens show for `Cc1ccccc1OCC(=O)N(Cc1nc(-c2ccccc2)no1)C(C)C`?
CYP2C9 act: 0.6; CYP2C9 inhib: 39.8; CYP2C19 activ: 0.4; CYP2C19 inhib: 57.3*; CD11b adhes enh: 9.1; Mac1 fbg inh: -14.5

How did CCOC(=O)c1c(C)c2c(n1C)CCC/C2=N\O do in these assays?
CYP2C9 act: 0.7; CYP2C9 inhib: 33.2; CYP2C19 activ: 0.4; CYP2C19 inhib: 60.4*; CD11b adhes enh: -2.0; Mac1 fbg inh: 1.2

Results for O=C1c2ccsc2SCCN1Cc1ccc(Cl)cc1 ?
CYP2C9 act: 0.7; CYP2C9 inhib: 30.0; CYP2C19 activ: 0.4; CYP2C19 inhib: 57.7*; CD11b adhes enh: -3.9; Mac1 fbg inh: -3.7

Results for CCCn1c(=O)n(C)c(=O)c2c(SCC(=O)NC34CC5CC(CC(C5)C3)C4)nc(CC(C)C)nc21 ?
CD11b adhes enh: 4.6; Mac1 fbg inh: 4.2

What do the screens show for `CCCCCCCCCOC(=O)C[n+]1csc(CCO)c1C`?
CYP2C9 act: 0.9; CYP2C9 inhib: 6.8; CYP2C19 activ: 0.2; CYP2C19 inhib: 76.4*; CD11b adhes enh: -0.4; Mac1 fbg inh: -38.6

Results for O=S(=O)(NCc1ccccn1)c1ccc2c(c1)OCCO2 ?
CYP2C9 act: 1.4; CYP2C9 inhib: -41.5; CYP2C19 activ: 0.2; CYP2C19 inhib: 83.3*; CD11b adhes enh: -1.0; Mac1 fbg inh: -13.3

How did CCNS(=O)(=O)c1ccc(NC(=O)c2ccccc2)cc1 do in these assays?
CYP2C9 act: 0.8; CYP2C9 inhib: 24.2; CYP2C19 activ: 0.9; CYP2C19 inhib: 12.9; CD11b adhes enh: -3.1; Mac1 fbg inh: 5.3

How did CCOC(=O)CSc1nnc(CSc2nc3sc4c(c3c(=O)[nH]2)CCC4)n1-c1ccccc1 do in these assays?
CYP2C9 act: 0.4; CYP2C9 inhib: 56.6*; CYP2C19 activ: 0.7; CYP2C19 inhib: 27.1; CD11b adhes enh: 2.8; Mac1 fbg inh: -33.3

Results for CC(CNC(=O)C1CCCCC1C(=O)O)c1ccccc1 (centres undefined) ?
CYP2C9 act: 0.9; CYP2C9 inhib: 8.5; CYP2C19 activ: 1.1; CYP2C19 inhib: -6.7; CD11b adhes enh: -1.9; Mac1 fbg inh: 3.2

How did CCCc1nnc(NC(=O)Cn2c(=O)oc3cc(Br)ccc32)s1 do in these assays?
CYP2C9 act: 0.3; CYP2C9 inhib: 67.6*; CYP2C19 activ: 0.8; CYP2C19 inhib: 23.5; CD11b adhes enh: -0.7; Mac1 fbg inh: -20.9
